Compound activity (PubChem)
ALOX15B inhib: qHTS Assay for Inhibitors of 15-hLO-2 (15-human lipoxygenase 2); purified 15hLO-2, xylenol orange hydroperoxide absorbance; actives 0.56% (n = 110,000); AID 881, 2007; Potency, µM (doses to about 57.1 µM), for the others: at the highest dose activity change, negative = inhibition, actives largely listed as inhibitors; also: potency is read from the fitted curve at half-maximal effect; nearly all actives have a fitted effect of over 60% in size
Target sequence (O15296 whole entry, looked up): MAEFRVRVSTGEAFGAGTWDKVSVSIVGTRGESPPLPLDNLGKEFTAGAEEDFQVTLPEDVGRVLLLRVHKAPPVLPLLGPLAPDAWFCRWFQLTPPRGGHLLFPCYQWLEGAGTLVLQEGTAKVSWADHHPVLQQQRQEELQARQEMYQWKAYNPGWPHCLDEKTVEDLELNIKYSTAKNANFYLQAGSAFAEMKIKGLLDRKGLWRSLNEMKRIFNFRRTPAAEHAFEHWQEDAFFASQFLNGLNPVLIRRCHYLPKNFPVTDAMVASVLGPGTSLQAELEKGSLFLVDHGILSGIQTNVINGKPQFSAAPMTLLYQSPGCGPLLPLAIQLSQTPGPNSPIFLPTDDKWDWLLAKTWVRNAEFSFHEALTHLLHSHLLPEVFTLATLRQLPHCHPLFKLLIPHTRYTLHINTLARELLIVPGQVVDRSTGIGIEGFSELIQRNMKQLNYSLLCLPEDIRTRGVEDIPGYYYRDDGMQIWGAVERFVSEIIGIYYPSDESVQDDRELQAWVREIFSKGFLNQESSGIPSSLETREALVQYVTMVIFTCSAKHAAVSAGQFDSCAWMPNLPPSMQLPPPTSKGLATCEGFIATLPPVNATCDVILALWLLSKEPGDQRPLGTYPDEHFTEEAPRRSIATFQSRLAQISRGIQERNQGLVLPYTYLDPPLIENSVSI
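Purified human 15hLO-2 (50 nM final) preincubated with compounds 15 min at room temperature in 25 mM Hepes pH 7.5, 0.01% Triton X-100, then 45 uM arachidonic acid added for 90 min; hydroperoxide detected via ferrous/xylenol orange, 573/405 nm absorbance ratio.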
12-hLO inh: qHTS Assay for Inhibitors of 12-hLO (12-human lipoxygenase). Polyunsaturated fatty acid lipoxygenase ALOX12 (Homo sapiens), P18054. purified 12-hLO, xylenol orange hydroperoxide absorbance. Potency, µM (titrated, usually from 57.1 µM), for inactives: at the top dose activity change, negative = inhibition, most hits filed as inhibitors. actives 0.12% (n = 150,000). AID 1452, 2008; also: potency is read from the fitted curve at half-maximal effect; nearly all actives have a fitted effect of over 55% in size
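150 nM 12hLO, 25 mM Hepes pH 7.0 + 0.01% Triton X-100; cpd preinc 15 min RT; 40 uM arachidonic acid, 30 min RT; Fe-XO 30 min; A573/A405 ratio as read-out.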
IMPase Li cell: qHTS Assay for Identifying the Cell-Membrane Permeable IMPase Inhibitors: Potentiation with Lithium; CHO-M1 cells, IP1 TR-FRET (IP-One), carbachol + lithium; Potency, µM (top dose mostly 59.4 µM), for the others: at the highest dose activity, negative = IMPase inhibition, hits mostly inhibitors; actives 0.35% (n = 210,000); AID 1457, 2008;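 also: IP1 builds up when IMPase is blocked and the TR-FRET signal falls; potency is read from the fitted curve at half-maximal effect; plate controls were basal vehicle for no effect and high inhibitor control for full effect; nearly all actives have a fitted effect of over 50% in size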
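CHO-M1, 2000 cells/well, 16–30 h culture; cpd + low Li+, 30 min 37C; lysis with d2-IP1/Eu-anti-IP1 Ab, 10 min RT; TR-FRET 665/620 ratio and 620 channel; AC50 via Hill.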
IMPase inh: qHTS Assay for Identifying the Cell-Membrane Permeable IMPase Inhibitors. inhibition (IP1 accumulation), % at 46.1 µM. 120,000 tested, under 10 active. CHO-M1 cells, IP1 accumulation, HTRF TR-FRET ratio. Inositol monophosphatase 1 (Rattus norvegicus), P97697; active = well fitted curve in the direction sought with a large enough effect in the signal ratio, not every such curve was filed as active; inconclusive = small, poorly fitted or top-dose-only effect, or a change in a side signal; inactive = no such curve, though single readings can be large or run the other way; the % refers to the signal ratio;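 also: cells stimulated with carbachol in lithium chloride buffer; plate controls were DMSO basal wells for no effect and reference inhibitor wells for full effect; higher means more IMPase inhibition seen as more IP1 and lower FRET ratio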
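In this qHTS, compounds (final up to 46 uM) act on CHO-M1 cells that are then activated through the M1 receptor with carbachol, in pH 7.4 buffer containing 50 mM LiCl, for 30 min. IP1 accumulation is quantified by the IP-One immunoassay.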
The depositor's hits bear a star; [ ] = another dose, or the depositor's remark. Hits are enriched below; roughly 0.57% of the tested compounds scored in any of these assays. Unless noted, calls follow the shape of the dose curve; as a rule, active = well fitted curve in the direction sought with a large enough effect; inconclusive = small, poorly fitted or top-dose-only effect, or another doubt; inactive = no such curve, though single readings can be large; an effect the other way counts as inactive or inconclusive. Unless noted, % is scaled to controls: 0 for no effect and ±100 for the full control effect.

For COc1ccc(OC)c(C2CC(=O)N3CN(c4cccc(Cl)c4)CSC3=C2C#N)c1 (stereo unspecified) the results were ALOX15B inhib inconclusive, 12-hLO inh inconclusive, IMPase Li cell 5.6%[38.3 µM] and IMPase inh 3.6.
For COc1ccccc1C1C(C(=O)c2cc3ccccc3o2)=C(O)C(=O)N1CCN(C)C (stereo unspecified) the results were ALOX15B inhib 6.4%, 12-hLO inh 9.9%, IMPase Li cell 8.91µM* and IMPase inh -27.2.
O=C(c1cc2c(s1)-c1ccccc1OC2)N1CCN(c2ccccc2)CC1 was read as ALOX15B inhib -7.1%, 12-hLO inh -11.2%, IMPase Li cell 7.94µM* and IMPase inh inconclusive.
Screening O=C(NCCN1CCOCC1)c1ccc(Cc2nc3ccccc3[nH]2)cc1 returned 12-hLO inh -0.5%.
CC(=O)c1cccc(NS(=O)(=O)c2cccc(C(=O)O)c2)c1 was read as 12-hLO inh -2.2%.
For O=C(Nc1ccccn1)c1cc2cc([N+](=O)[O-])ccc2s1 the results were IMPase Li cell 15.8%.
For O=c1c2[nH]c3ccc(Br)cc3c2ncn1CCCn1ccnc1 the results were ALOX15B inhib 64.8%, 12-hLO inh 3.5%, IMPase Li cell 5.62µM* and IMPase inh -5.8.
For O=C(CSc1ccc2nnc(-c3ccc(F)cc3)n2n1)NCC1CCCO1 (stereo unspecified) the results were ALOX15B inhib inconclusive, 12-hLO inh -9.0%, IMPase Li cell 25.1µM* and IMPase inh 8.9.
Screening CCOc1ccc(NS(=O)(=O)c2ccc3[nH]cc(C(=O)NCC4CCCO4)c(=O)c3c2)cc1 (stereo unspecified) returned ALOX15B inhib -1.9%, 12-hLO inh -2.4%, IMPase Li cell inconclusive and IMPase inh 5.4.
Screening CN(C)c1ccc(C2(c3ccc(N(C)C)cc3)OC(=O)c3cc(N(C)C)ccc32)cc1 returned ALOX15B inhib 3.8%, 12-hLO inh -0.9% and IMPase Li cell 8.4%.
Screening N#Cc1sc2nc(-c3cccs3)cc(-c3ccccc3)c2c1N returned 12-hLO inh 8.7%, IMPase Li cell 10µM* and IMPase inh -25.0.
`CN(C)CCN1C(=O)C(O)=C(C(=O)c2cc3ccccc3o2)C1c1cccc(Br)c1` (stereo unspecified) gave ALOX15B inhib 21.7%, 12-hLO inh -6.0%, IMPase Li cell 11.2µM* and IMPase inh inconclusive.
For CC(=O)C1=C(O)C(=O)N(c2ccc(Br)cn2)C1c1ccccc1F (stereo unspecified) the results were ALOX15B inhib 7.9%, 12-hLO inh 11.2%, IMPase Li cell 11.2µM* and IMPase inh -9.6.
`COc1cccc(C2CC(=O)N3CN(c4cccc(Cl)c4C)CSC3=C2C#N)c1OC` (stereo unspecified) gave ALOX15B inhib 12.6µM*, 12-hLO inh inconclusive, IMPase Li cell -1.5%[38.3 µM] and IMPase inh -4.1.
For COc1ccccc1N1CSC2=C(C#N)C(c3ccc(SC)cc3)CC(=O)N2C1 (stereo unspecified) the results were ALOX15B inhib 20µM*, 12-hLO inh inconclusive, IMPase Li cell -14.9%[38.3 µM] and IMPase inh 1.2.
`N#Cc1c(Cl)nc(SCc2ccccc2)nc1-c1ccccc1` gave ALOX15B inhib inconclusive, 12-hLO inh -12.0%, IMPase Li cell 2.51µM* and IMPase inh inconclusive.
For COC(=O)CCC(=O)OC1(C)C(=O)C=C2C=C(C3CC3)N(c3ccc(OC)cc3)C=C2C1=O (stereo unspecified) the results were 12-hLO inh -1.2%[11.4 µM] and IMPase Li cell 4.4%.
O=c1c2[nH]c3ccccc3c2ncn1CCCn1ccnc1 was read as ALOX15B inhib 18.0%, 12-hLO inh 7.2%, IMPase Li cell 15.1%[38.3 µM] and IMPase inh -4.3.
For Cc1cc2nc(SCC(=O)Nc3nonc3C)c3c(c2cc1C)CCCC3 the results were ALOX15B inhib -0.8%, 12-hLO inh -4.5%, IMPase Li cell 6.31µM* and IMPase inh -18.7.
For C[N+](C)(C)[C@@H](C1=CCCC1=O)c1ccccc1 the results were ALOX15B inhib -12.3%[11.4 µM] and 12-hLO inh 2.0%[11.4 µM].
For O=C(C1=C(O)C(=O)N(CCc2ccccc2)C1c1ccncc1)c1cc2ccccc2o1 (stereo unspecified) the results were IMPase Li cell 4.47µM*.
Screening c1cncc(-c2cccnc2)c1 returned 12-hLO inh 0.4%, IMPase Li cell 14.1µM* and IMPase inh -1.6.
`NS(=O)(=O)c1ccc(NC(=O)c2ccc(-c3ccccc3)cc2)cc1` gave IMPase Li cell 8.91µM*.
`CC(C)C[C@H](NC(=O)[C@@H](O)[C@@H](N)Cc1ccccc1)C(=O)O` gave ALOX15B inhib -6.5%, 12-hLO inh 3.0% and IMPase inh -6.5.
CCOC(=O)CN1C(=O)S/C(=C/c2ccc(N3CCCCC3)o2)C1=O was read as ALOX15B inhib -21.2%, 12-hLO inh -5.4%, IMPase Li cell -3.4%[38.3 µM] and IMPase inh 1.4.
Screening COc1ccc(OC)c(C2CC(=O)N3CN(c4ccc(C)c(Cl)c4)CSC3=C2C#N)c1 (stereo unspecified) returned ALOX15B inhib inconclusive, 12-hLO inh -7.4%, IMPase Li cell 12.1%[38.3 µM] and IMPase inh -11.1.
`CCOc1ncccc1C(=O)OCC(=O)Nc1cc(C(=O)OC)ccc1C(=O)OC` gave ALOX15B inhib 0.5%, 12-hLO inh -4.9%, IMPase Li cell -7.2%[38.3 µM] and IMPase inh -0.8.
`C1CCC[C@H]2CCCN3CC[C@H](CCCCCC[C@@H]4CCCN5CC[C@H](CC1)OC45)OC23` gave IMPase Li cell -8.0%.
For Cc1ccc(-n2nc3c(=S)[nH]nc(C)c3c2C)cc1 the results were ALOX15B inhib -9.7%, 12-hLO inh -1.4%, IMPase Li cell 4.47µM* and IMPase inh inconclusive.
O=c1cc(-c2ccccc2O)oc2cc(O)ccc12 was read as ALOX15B inhib -28.1%, 12-hLO inh -2.8% and IMPase Li cell -22.7%.
Screening O=c1cc(-c2cccc(O)c2O)oc2ccccc12 returned ALOX15B inhib 15.8µM*, 12-hLO inh inconclusive, IMPase Li cell 24.4% and IMPase inh 10.3.
Screening CC(c1ccccc1)C1C(C#N)=C(N)SC(N)=C1C#N (stereo unspecified) returned ALOX15B inhib -13.8%, 12-hLO inh -21.4% and IMPase inh 12.2.
Screening O=[N+]([O-])c1cccc(C(F)(F)F)c1 returned ALOX15B inhib 2.1%, 12-hLO inh -3.5% and IMPase Li cell -1.1%.
